The values below come from PubChem BioAssay (NCI).

This is part of a sample that, as a whole, favours compounds with a hit. Of some 83,000 tested, about 20% had one in any assay.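 48-hour exposure, single concentration, 96-well plates; percent growth endpoint where 0 means no net growth. Active: below 10.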 Values without a mark were called inactive. The source made the active and inactive calls.

Among the test systems are SK-MEL-2 melanoma; SN12C renal; UO-31 renal; TK-10 renal; ACHN renal; CAKI-1 renal; A498 renal; CCRF-CEM leukemia; MOLT-4 leukemia; SR leukemia; RPMI-8226 leukemia; OVCAR-5 ovarian; OVCAR-4 ovarian; SK-OV-3 ovarian; IGROV1 ovarian; OVCAR-3 ovarian; HS 578T breast; NCI/ADR-RES ovarian; OVCAR-8 ovarian.
Common to all, as to assay: NCI-60 one-dose screen, 48 h (100 = growth as untreated, 0 = no growth, -100 = all killed)
Details in all cases: 10 µM unless noted

With `O=C(Nc1cnc(Nc2ccc(N3CCOCC3)nc2)nc1Oc1ccc(C(F)(F)F)cc1)c1ccncc1`, the growth with SK-MEL-2 melanoma is 94.8%; in the assay on SN12C renal it was 85%; in the assay on UO-31 renal it was 98.4%; in the assay on TK-10 renal it was 107%; with ACHN renal, 98.9%; in the assay with CAKI-1 renal, 90.4%. In addition, the growth was 95.8% in the assay on A498 renal; 90.8% in the assay on CCRF-CEM leukemia; 101% with MOLT-4 leukemia; 19.3% with SR leukemia; 100% in the assay with RPMI-8226 leukemia; 92.9% in the assay on OVCAR-5 ovarian. Besides, the growth in the assay on OVCAR-4 ovarian is 80.3%; in the assay with SK-OV-3 ovarian, 101%; in the assay on IGROV1 ovarian, 94%; in the assay on OVCAR-3 ovarian it was 85%; in the assay with HS 578T breast, 81.6%; in the assay with NCI/ADR-RES ovarian it was 86%.

For `CN(CCCNC(=O)CCOCCOCCOCCNC(=O)Cc1ccc2ccc3cccc4ccc1c2c34)CCCNc1cc(-c2ccc3ccccc3c2)nc2ccccc12`, the growth in the assay on SK-MEL-2 melanoma was -70.4% (active); in the assay with SN12C renal it was -75.3% (active); in the assay on UO-31 renal it was -73.4% (active); in the assay on TK-10 renal it was -84.2% (active); in the assay on ACHN renal, -78.8% (active); in the assay with CAKI-1 renal it was -82.4% (active). The growth in the assay with A498 renal is -86.6% (active); with CCRF-CEM leukemia, -78.6% (active); in the assay on MOLT-4 leukemia it was -83.7% (active); in the assay with SR leukemia, -74.8% (active); in the assay with RPMI-8226 leukemia it was -48.9% (active); in the assay with OVCAR-8 ovarian it was -37.4% (active). For the same compound, the growth with OVCAR-5 ovarian was -86.4% (active); in the assay with SK-OV-3 ovarian, -96.8% (active); in the assay with IGROV1 ovarian it was -43.8% (active); in the assay on OVCAR-3 ovarian, -92% (active); with HS 578T breast it was -58.9% (active); in the assay on NCI/ADR-RES ovarian, 8.51% (active).

Consider `CN(CCCNC(=O)Cc1ccc2ccc3cccc4ccc1c2c34)CCCNc1cc(-c2ccc3ccccc3c2)nc2ccccc12`, for which the growth with SK-MEL-2 melanoma is -59.5% (active); in the assay with SN12C renal, -66.2% (active); with UO-31 renal it was -47.4% (active); in the assay on TK-10 renal it was -58.2% (active); in the assay with ACHN renal, -66.4% (active); with CAKI-1 renal, -36.9% (active). The growth is -62% (active) in the assay with A498 renal; -82.9% (active) with MOLT-4 leukemia; -70.8% (active) with SR leukemia; -47% (active) in the assay on RPMI-8226 leukemia; -25.3% (active) in the assay on OVCAR-8 ovarian; -88.2% (active) in the assay on OVCAR-5 ovarian. Moreover, the growth in the assay on OVCAR-4 ovarian is -83% (active); with SK-OV-3 ovarian it was -85.6% (active); in the assay on IGROV1 ovarian, -19.4% (active); with OVCAR-3 ovarian, -81.5% (active); in the assay on HS 578T breast, -32% (active); in the assay on NCI/ADR-RES ovarian, -77.7% (active).

On to `CN1CCN(C(=O)C(C)(C)c2ccc(C(=O)Nc3cn4cc(-c5ccncc5)ccc4n3)cc2)CC1`, for which the growth in the assay with SK-MEL-2 melanoma is -26.7% (active); with SN12C renal, 15.6%; in the assay with UO-31 renal, -23.7% (active); with TK-10 renal it was 0.354% (active); in the assay with ACHN renal it was 2.6% (active); with CAKI-1 renal, -5.37% (active). Besides, the growth with A498 renal is -63.2% (active); with CCRF-CEM leukemia, 16%; in the assay with MOLT-4 leukemia, 11.3%; in the assay with SR leukemia, 11.8%; in the assay with RPMI-8226 leukemia it was 10.7%; in the assay with OVCAR-8 ovarian it was 14.6%. In addition, the growth with OVCAR-5 ovarian was 18.3%; in the assay on OVCAR-4 ovarian, 2.83% (active); in the assay with SK-OV-3 ovarian, 9.33% (active); with IGROV1 ovarian it was 6.72% (active); with OVCAR-3 ovarian it was -37.4% (active); in the assay with HS 578T breast it was -6.52% (active). Besides, the growth in the assay with NCI/ADR-RES ovarian is 21.1%.

For `O=C1NC(=O)/C(=C/c2c(-c3ccccc3)nc3sc(COc4ccccc4)nn23)S1`, the growth with SK-MEL-2 melanoma was 92.1%; with SN12C renal, 102%; in the assay with UO-31 renal, 84.7%; in the assay with TK-10 renal, 108%; with ACHN renal, 98.3%; with CAKI-1 renal, 98%. Further, the growth with A498 renal was 78.7%; with CCRF-CEM leukemia, 98.3%; in the assay with MOLT-4 leukemia, 96.1%; in the assay with SR leukemia, 90.2%; with OVCAR-8 ovarian, 105%; with OVCAR-5 ovarian, 115%. The growth with OVCAR-4 ovarian is 93.4%; in the assay with SK-OV-3 ovarian, 105%; in the assay with IGROV1 ovarian, 112%; in the assay with OVCAR-3 ovarian, 110%; in the assay on HS 578T breast it was 105%; in the assay on NCI/ADR-RES ovarian, 100%.

On to `C[n+]1ccc(CCc2c[nH]c3ccccc23)cc1`, for which the growth in the assay on SK-MEL-2 melanoma was 81.7%; in the assay with SN12C renal it was 93.7%; in the assay with UO-31 renal, 76.7%; in the assay on TK-10 renal it was 81.2%; with ACHN renal, 90.9%; in the assay with CAKI-1 renal, 92.6%. Besides, the growth in the assay with A498 renal was 71.9%; with CCRF-CEM leukemia, 101%; in the assay with MOLT-4 leukemia it was 90.5%; in the assay with SR leukemia, 83.8%; with RPMI-8226 leukemia it was 94%; in the assay with OVCAR-8 ovarian it was 107%. Also, the growth with OVCAR-5 ovarian was 86.5%; with OVCAR-4 ovarian it was 99.4%; in the assay with SK-OV-3 ovarian it was 77.3%; in the assay with IGROV1 ovarian, 87.7%; with OVCAR-3 ovarian, 107%; with HS 578T breast it was 104%. In addition, the growth in the assay with NCI/ADR-RES ovarian is 105%.

In the case of `COC(=O)c1c2c(c(C)[n+]([O-])c1C)C(=O)C(NCc1ccc(OC)cc1)=CC2=O`, the growth was 62.3% in the assay on SK-MEL-2 melanoma; 0.985% (active) with SN12C renal; 65.3% with UO-31 renal; 102% with TK-10 renal; 40.1% in the assay with ACHN renal; 48.5% in the assay on CAKI-1 renal. Moreover, the growth with A498 renal is 113%; in the assay on CCRF-CEM leukemia, 20.7%; in the assay with MOLT-4 leukemia, 0.904% (active); in the assay with SR leukemia, 9.98% (active); with OVCAR-8 ovarian, -15.2% (active); in the assay on OVCAR-5 ovarian it was 53%. Further, the growth in the assay on OVCAR-4 ovarian was -39.2% (active); in the assay on SK-OV-3 ovarian, 99.2%; in the assay with IGROV1 ovarian, 8.2% (active); with OVCAR-3 ovarian, -18.6% (active); with HS 578T breast, 84.8%; in the assay with NCI/ADR-RES ovarian it was 10.1%.

Consider `COc1ccc(C2=CC(c3cc(OC)c(OC)c(OC)c3)n3ncnc3N2)cc1` (configuration not stated), for which the growth in the assay on SK-MEL-2 melanoma is 24%; in the assay with SN12C renal, 38.4%; in the assay with UO-31 renal it was 41.3%; in the assay with TK-10 renal, 62%; in the assay on ACHN renal, 32.4%; in the assay with CAKI-1 renal, 21.7%. The growth in the assay with A498 renal is -5.66% (active); in the assay with CCRF-CEM leukemia it was 13.8%; in the assay with MOLT-4 leukemia, 17.3%; in the assay on SR leukemia, 10.3%; in the assay on RPMI-8226 leukemia, 24.4%; in the assay with OVCAR-8 ovarian it was 5.91% (active). For the same compound, the growth in the assay on OVCAR-5 ovarian is 35%; in the assay with OVCAR-4 ovarian, 41.4%; in the assay with SK-OV-3 ovarian, -7.15% (active); with IGROV1 ovarian it was 22.2%; in the assay on OVCAR-3 ovarian, -41.4% (active); with HS 578T breast it was 27%. In addition, the growth with NCI/ADR-RES ovarian was 12.8%.
